The structures appear in SMILES notation. Records with an inconclusive call do not appear. Activity calls are given as the source filed them. The call rests on the fitted dose curve; in most records, active means well fitted activation curve with a large enough effect in the repeat runs; inconclusive means weak or mixed curves; inactive means flat fitted curve, though single readings scatter.

This test is described as follows: A CellTox Green Cytotoxicity Assay to monitor cytotoxicity in HEK293 cells - 8 hour (AID 1224884). Further: nearly all actives have a fitted effect of over 35% in size. Conditions: CellTox Green fluorescence; series mostly up to 76.8 µM. The text has this:
National Center for Advancing Translational Sciences [NCATS]
NIH Chemical Genomics Center [NCGC]
U.S. Environmental Protection Agency [EPA]
National Institutes of Environmental Health Sciences [NIEHS]
National Toxicology Program [NTP]
Cell-based models are critical for drug discovery. Determining the natural cytotoxic effects resulting from test compounds is an essential research activity. A CellTox Green Cytotoxicity Assay to monitor cytotoxicity in real time of continues cell culture during 40 hours of the compound treatment was used to screen Tox21 10K library compounds in Hek293 cells. CellTox Green Cytotoxicity Assay is a nonlytic, homogeneous, biofluorescent method to measure cytotoxicity in cell culture after experimental manipulation. The assay system uses a proprietary asymmetric cyanine dye that is excluded from viable cells but preferentially stains the dead cell's DNA. […] Viable cells produce no appreciable increases in fluorescence. Therefore, the fluorescence signal produced by the binding interaction with dead cell DNA is proportional to cytotoxicity.
The mixture of Hek293 cell suspension and reagents were dispensed at 600cells/6 ul/well in 1536-well tissue culture treated black solid bottom plates using a Multidrop dispenser. After the assay plates were incubated at a 37 C/5% CO2 incubator for 5 hours, 23 nL of compounds dissolved in DMSO, positive and negative controls was transferred to the assay plate by a pintool work station. The plates were incubated at 37 C for 40 hours. The fluorescence intensity were measured at 0h, 8h, 16h, 24h, 32h and 40h time points using ViewLux plate reader during compound treatment.
Consider `CCCCCCCCCCO`, for which the molecule was called inactive. Then `COC(=O)c1cccnc1`, with “inactive”. Then `CC(=O)OCCOC(C)=O`, with “inactive”; and `O=C(O)CCCCCCCCC(=O)O`, with “inactive”; and `C=C(C)[C@H]1CC=C(C)C(=O)C1`, with “inactive”. With `CCCCCC(=O)O`, the molecule was classed as inactive. Then `C=CCc1ccc(OC)c(OC)c1`, with “inactive”; and `O=C1c2ccccc2CCc2ccccc21`, with “inactive”; and `CCNc1ccccc1`, with “inactive”.

On to `CNC(=S)N(C)C`, for which the result was inactive.

Turning to `CC(C)(Oc1ccc(CCNC(=O)c2ccc(Cl)cc2)cc1)C(=O)O`, the molecule was classed as inactive. Next, `CC1(C)S[C@@H]2[C@H](NC(=O)COc3ccccc3)C(=O)N2[C@H]1C(=O)O`: “inactive”; `CC(CCl)OP(=O)(OC(C)CCl)OC(C)CCl` (stereo not given): “inactive”; `C=C(C)C(=O)OCC(C)C`: “inactive”. As for `C=CC[N+](C)(C)CC=C`, the result was inactive.

As for `CC(C)OP(=O)(CP(=O)(OC(C)C)OC(C)C)OC(C)C`, the call was inactive.

In the case of `N#Cc1ccccc1`, the molecule was classed as inactive. As for `CN(C)c1ccc(O)c2c1C[C@H]1C[C@H]3[C@H](N(C)C)C(=O)C(C(N)=O)=C(O)[C@@]3(O)C(=O)C1=C2O`, the call was inactive.

Regarding `CC(C)=CCl`, the outcome was inactive. Next, `CC(=O)OC1CC(C)OC(C)O1` (stereo not given): “inactive”; `COc1ccc([N+](=O)[O-])cc1N`: “inactive”; `OCc1cccc(Oc2ccccc2)c1`: “inactive”. Then `COc1ccc(C)cc1N`, with “inactive”; and `c1ccc2c(c1)Cc1ccccc1-2`, with “inactive”; and `C[C@]12CC[C@@H]3c4ccc(O)cc4CC[C@H]3[C@@H]1C[C@@H](O)[C@@H]2O`, with “inactive”. `CCCCCCCO`: the result was inactive. Next, `OCc1ccccc1`: “inactive”. Next, `CCCCCCO`: “inactive”.

Consider `CCO[Si](CCCN)(OCC)OCC`, for which the result was inactive. Consider `Nc1ccc(Cl)c(N)c1`, for which the molecule was called inactive.

As for `CN(C)c1ccc(Cc2ccc(N(C)C)cc2)cc1`, the molecule was classed as inactive. Next, `COc1ccc(OC)cc1`: “inactive”; `NCCN1CCNCC1`: “inactive”. Then `CC(=O)Oc1ccc(C)cc1`, with “inactive”. Then `C=Cc1ccc(C)cc1`, with “inactive”. For `Clc1ccccn1`, the result was inactive. Next, `CCOC(=O)n1ccn(C)c1=S`: “inactive”; `CCNc1cccc(C)c1`: “inactive”.

Take `C=CC(=O)OCCC(=O)O`: the result was inactive.

`O=S(=O)(O)c1ccc(N=Nc2c(O)ccc3cc(S(=O)(=O)O)ccc23)cc1`: the molecule was classed as inactive.

The values above are taken from PubChem BioAssay (Tox21).
